LYPLA2 inh: LYPLA2 inhibitors, primary screen, counter-screen for PME1 inhibitor project, biochemical, fluorescence polarization, FP-Rh probe ABPP. Acyl-protein thioesterase 2 (Homo sapiens), O95372. recombinant LYPLA2. inhibition, % at 5.9 µM. hit rate 0.38% among 320,000. AID 2177, 2009;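 active = inhibition above the screen-wide mean plus 3 SD, limit set per campaign, cut at about 26% in these data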;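 note: 0% = LYPLA2 with DMSO and 100% = wells lacking LYPLA2 enzyme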
Target sequence (O95372 whole entry, looked up): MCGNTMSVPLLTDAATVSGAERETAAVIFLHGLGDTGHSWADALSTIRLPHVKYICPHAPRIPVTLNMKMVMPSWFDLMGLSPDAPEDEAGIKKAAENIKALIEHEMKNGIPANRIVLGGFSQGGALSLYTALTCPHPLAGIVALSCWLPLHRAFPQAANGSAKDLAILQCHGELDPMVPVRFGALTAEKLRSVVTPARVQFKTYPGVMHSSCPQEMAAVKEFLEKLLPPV
LYPLA1 inh: LYPLA1 inhibitors, primary screen, counter-screen for PME1 inhibitor project, biochemical, fluorescence polarization, FP-Rh probe ABPP; Acyl-protein thioesterase 1 (Homo sapiens), O75608; recombinant LYPLA1; inhibition, % at 5.9 µM; hit rate 0.16% among 320,000;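 active = inhibition above the mean of all tested compounds plus 3 SD, set per campaign, cut at about 14% in these data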;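 note: inhibitors block serine hydrolase probe labeling of LYPLA1 so polarization falls; 0% = enzyme with DMSO and 100% = wells lacking LYPLA1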
PAD4 FP inh: human PAD4 inhibitors, primary screen, biochemical, fluorescence polarization, 1536-well format. Protein-arginine deiminase type-4 (Homo sapiens), Q9UM07. recombinant PAD4, RCA probe fluorescence polarization. inhibition, % at 6.36 µM. hit rate 0.41% among 330,000. AID 485272, 2010;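 active = percent inhibition above a cutoff equal to the mean of all tested compounds plus 3 SD, cut at about 15% in these data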;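 note: 0% = PAD4 with RCA probe and DMSO and 100% = probe without PAD4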
Fam108B inh: mouse Fam108B serine hydrolase inhibitors, primary screen, counter-screen for RBBP9 inhibitor project, biochemical, fluorescence polarization; recombinant Fam108B, FP-Rh probe fluorescence polarization; inhibition, % at 9.51 µM; hit rate 0.33% among 300,000;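 active = inhibition above the screen mean inhibition plus 3 SD, computed separately per campaign, cut at about 18% in these data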;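 note: inhibitors lower polarization as less probe binds the enzyme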
GSTO1 counter: inhibitors of recombinant GSTO1, primary screen, counter-screen for RBBP9 inhibitor project, biochemical, fluorescence polarization; Glutathione S-transferase omega-1 (Homo sapiens), P78417; inhibition, % at 5.96 µM; activity-based probe fluorescence polarization; hit rate 1.1% among 300,000;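 active = inhibition above the campaign mean inhibition plus 3 SD, cut at about 35% in these data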;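 note: 0% = GSTO1-1 with DMSO and 100% = wells lacking GSTO1-1 enzyme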
Target sequence (P78417 whole entry, looked up): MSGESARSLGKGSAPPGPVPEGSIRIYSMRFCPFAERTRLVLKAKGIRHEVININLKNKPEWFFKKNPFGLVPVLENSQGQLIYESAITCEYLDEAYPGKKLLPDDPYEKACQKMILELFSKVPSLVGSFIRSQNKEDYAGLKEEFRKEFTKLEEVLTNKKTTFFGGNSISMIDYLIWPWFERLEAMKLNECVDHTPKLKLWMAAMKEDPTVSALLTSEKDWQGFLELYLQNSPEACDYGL
PME-1 primary: PME-1 inhibitors via competitive probe labeling, primary screen, biochemical, fluorescence polarization, FP-Rh probe, HTS | Protein phosphatase methylesterase 1 (Homo sapiens), Q9Y570 | recombinant PME-1 | inhibition, % at 5.9 µM | hit rate 0.53% among 320,000 | AID 2130, 2009;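 active = inhibition above the campaign mean of all compounds plus 3 SD, cut at about 26% in these data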;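 note: competitive labeling of PME-1 active site by serine hydrolase directed probe; 0% = PME-1 with DMSO and 100% = wells lacking PME-1 enzyme; inhibitors block probe labeling so polarization falls and inhibition rises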
Fam108b inh conf: mouse Fam108b serine hydrolase inhibitors, confirmation, counter-screen for RBBP9 inhibitor project, biochemical, fluorescence polarization, triplicate; inhibition, % at 9.51 µM; hit rate 44% among 930; AID 1978, 2009; recombinant Fam108b, FP-Rh probe fluorescence polarization; shares compounds with Fam108B inh;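 active = inhibition above a limit from the primary screen, the mean over all compounds plus 3 SD, cut at about 19% in these data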;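 note: 0% = median of active Fam108b wells and 100% = catalytically dead S170A mutant; inhibitors free the probe so polarization falls as inhibition rises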
Fam108b inh: inhibition of mouse Fam108b by HTS hits, late-stage follow-up, biochemical, gel-based ABPP, soluble recombinant form | shares compounds with Fam108B inh | fluorophosphonate probe | inhibition, % at 20 µM | hit rate 44% among 260; in the data active = inhibition above about 40%
An asterisk follows results filed as active; . = not tested or not shown. A selection: hits, their analogues and other compounds. The true share with any hit is near 1.8%.

SMILES | LYPLA2 inh | LYPLA1 inh | PAD4 FP inh | Fam108B inh | GSTO1 counter | PME-1 primary | Fam108b inh conf | others
COc1ccc(NS(=O)(=O)c2ccc(N/N=C(\C)c3ccncc3)c([N+](=O)[O-])c2)cc1 | 10 | -2 | 4 | 23* | -55 | 28* | -3
O=C1CN(C(=O)COC(=O)CNC(=O)c2ccc(Cl)cc2)c2ccccc2N1 | 1 | 0 | -1 | -2 | 8 | -4 | .
COc1cc2cc(-c3ccc(O)cc3O)nc(C)c2cc1OC | 7 | 4 | -3 | 20* | 1 | 16 | 21*
Cc1ccc2nc(CSc3nc(C)ccc3C#N)[nH]c2c1 | 4 | -6 | -2 | 42* | -2 | 4 | 40* | Fam108b inh=55*
O=C(O)/C=C\c1cc2c(cc1[N+](=O)[O-])OCO2 | 3 | -1 | -2 | 4 | 18 | -2 | .
Cc1ccc(S(=O)(=O)N2CCCN(C(C)c3nc4ccccc4c(=O)[nH]3)CC2)cc1 (stereo unspecified) | 15 | 8 | -1 | . | . | 17 | .
CC1(C)CC(NC(=O)c2cccc(S(=O)(=O)N(Cc3ccccc3)c3ccccc3)c2)CC(C)(C)N1 | 1 | 3 | 0 | -3 | 3 | -3 | .
Cc1cccc(NC(=O)/C(C#N)=C/c2ccc(F)cc2)n1 | 6 | 4 | 12 | 38* | 30 | 16 | 3
CCOC(=O)C1=C(C)Nc2ccccc2N=C1NC(=O)c1oc2ccccc2c1COC | 2 | -2 | -1 | . | . | -4 | .
Cc1cc(SCC(=O)c2ccc(O)c(O)c2)n2nc(C)c(-c3ccccc3)c2n1 | 7 | -17 | -2 | 18* | 35* | 15 | -16
O=C(Nc1ccc(-c2csc(Nc3ccc(Cl)cc3)n2)cc1)c1cccc(C(F)(F)F)c1 | 6 | -11 | -2 | 50* | -12 | 26* | 68* | Fam108b inh=95*
CCc1ccc(N2CN=c3s/c(=C\c4ccccc4)c(=O)n3C2)cc1 | 2 | 2 | -3 | -2 | -9 | 0 | .
C=CCCCCc1nc2ccccc2c(=O)n1N | -6 | -2 | 4 | -3 | 1 | 0 | .
O=C(Nc1ccc2[nH]c(=S)sc2c1)Nc1ccccc1F | -2 | -6 | -4 | 26* | 2 | 78* | 49* | Fam108b inh=90*
CC1CN(S(=O)(=O)c2cc(C(=O)N(C)Cc3cccs3)ccc2Cl)CC(C)O1 (stereo unspecified) | . | . | -3 | . | . | . | .
COc1ccc(/C=N/NC(=O)c2ccc(O)cc2)cc1CN1CCCc2ccccc21 | -4 | -2 | 2 | 27* | -20 | 27* | 33*
CCC(=O)OCC(=O)N=c1sccn1Cc1ccccc1Cl | 4 | -1 | -1 | 0 | 5 | 0 | .
COC(=O)c1ccc(NC(=O)Cn2c([N+](=O)[O-])cnc2C)cc1 | 4 | 1 | -3 | -2 | 12 | -1 | .
O=[N+]([O-])c1cc(Br)c(O)c(/C=N/Nc2nnnn2-c2cccc3ccccc23)c1 | 16 | 5 | -7 | 40* | -35 | 49* | 54*
O=C(Nc1cccc(-c2csc(Nc3ccc(Cl)cc3)n2)c1)c1cc([N+](=O)[O-])cc(C(F)(F)F)c1 | 6 | -20 | 3 | 59* | -5 | 35* | 68* | Fam108b inh=100*
CCOC(=O)c1sc(NC(=O)Nc2ccc(Cl)cc2)cc1C | -11 | -24 | -4 | 44* | -56 | 20 | 83* | Fam108b inh=95*
O=C(O)C1=C[C@H](c2csc3ccccc23)C[C@H](OCc2ccc(CO)cc2)O1 | 5 | 4 | -2 | 32* | 1 | -3 | -5
COc1ccc(-c2nc(-c3ccccc3)c(-c3cc([N+](=O)[O-])ccc3C)[nH]2)cc1OC | -2 | -1 | 1 | 15 | 2 | 2 | .
